# Data as given in the supplement of paper PMC4166925.
# ± gives the standard deviation of the averaged measurements. Over roughly 33,000 sequences, “E-score (dimensionless, -0.5 to 0.5)” has its median near -0.049; the highest 2% begin near 0.37. Many of the other results were omitted from the sample, so the highest values are more common in it than they were.
# Tested on: T1, PmTbr T-box DNA-binding domain (GST fusion)
# T1 sequence: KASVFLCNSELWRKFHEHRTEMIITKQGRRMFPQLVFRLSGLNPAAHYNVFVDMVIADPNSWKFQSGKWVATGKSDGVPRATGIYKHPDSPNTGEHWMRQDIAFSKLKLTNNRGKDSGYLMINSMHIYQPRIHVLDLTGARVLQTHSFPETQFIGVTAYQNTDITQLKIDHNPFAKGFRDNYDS
# Experiment: PBM E-score of 8-mer (E-score (dimensionless, -0.5 to 0.5)); Tbr is Tbrain of the sea star Patiria miniata (Pm) or the sea urchin Strongylocentrotus purpuratus (Sp); higher = stronger binding preference
# Details: the construct has about 5 more residues each side
# Summary of the method: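 Primer extension turned Universal Agilent oligonucleotide arrays double-stranded. They were incubated with 200 nM protein in PBS (pH 7.5); the protein was a GST-fused Tbr T-box DNA-binding domain expressed in BL21 E. coli at 20 °C and purified on glutathione. Every ungapped 8-mer was scored from the scanned, quantified probe intensities, and the Universal PBM Analysis Suite gave each an enrichment E-score averaged over duplicate arrays.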
row,Sequence,PBM E-score of 8-mer
1,CACACCCG,0.426 ± 0.019
2,AACACGTG,0.38 ± 0.016
3,GGCATTAA,-0.146 ± 0.0047
4,AATGTCGA,0.0192 ± 0.036
5,ACTGTGAC,0.239 ± 0.026
6,AGTTCGCG,0.221 ± 0.038
7,CACTTCCG,0.37 ± 0.013
8,CGCACCGC,0.222 ± 0.063
9,AGTGTTAA,0.433 ± 0.017
10,TAGCTCAA,-0.184 ± 0.04
11,CTAGTAAG,-0.0596 ± 0.04
12,CGAGAACA,0.2 ± 0.0064
13,TAGGTGCA,0.22 ± 0.024
14,AAACCTTA,-0.0234 ± 0.053
15,AGAAGGTC,-0.315 ± 0.034
16,ACACTTAG,0.416 ± 0.0068
17,TGATACAA,0.126 ± 0.037
18,GAGGGTGA,0.279 ± 0.005
19,GGTGAGGA,0.364 ± 0.018
20,ACTAACAA,0.214 ± 0.032
21,ACACCTAA,0.463 ± 0.0018
22,GCCGACAA,0.116 ± 0.04
23,AGAGGTGG,0.316 ± 0.0057
24,ATGGCGGA,-0.225 ± 0.027
25,AATGTCAT,-0.164 ± 0.033

row,Sequence,PBM E-score of 8-mer
1,ATATGTTG,0.0196 ± 0.038
2,ATGGTGAG,0.223 ± 0.0051
3,GCTTAAGC,-0.292 ± 0.0039
4,AAGGGTGA,0.19 ± 0.0034
5,GTGTCGGA,0.394 ± 0.015
6,ATCATAGC,0.0043 ± 0.09
7,AGTGCGAC,0.37 ± 0.012
8,CTCAAGAG,0.00045 ± 0.0019
9,ATCTCACG,0.294 ± 0.016
10,CATCGCGA,0.15 ± 0.043
11,GGTTCGCA,0.334 ± 0.02
12,GGATACCC,-0.327 ± 0.049
13,CCCTCTGC,0.0209 ± 0.072
14,AGTCCTAG,-0.0285 ± 0.042
15,GTGAGAGA,0.319 ± 0.015
16,GATGTTGC,-0.0903 ± 0.014
17,ACAGCCTC,-0.206 ± 0.14
18,ATAGGCCC,-0.141 ± 0.098
19,AACAGCCT,0.145 ± 0.021
20,CAGCGCGA,0.203 ± 0.029
21,ACTCAAGT,-0.000135 ± 0.051
22,AGGTGTAA,0.47639 ± 0.00041
23,TACCTGCA,-0.174 ± 0.0055
24,ACACACAT,0.288 ± 0.013
25,ATAAGTGG,0.124 ± 0.042

row,Sequence,PBM E-score of 8-mer
1,ATTCGCAG,0.297 ± 0.024
2,ACCACCTC,0.341 ± 0.027
3,TCTTCCCA,0.114 ± 0.031
4,AGTTAACA,0.334 ± 0.013
5,CGTGCTAA,0.378 ± 0.021
6,ACAAGTCT,0.103 ± 0.044
7,AAAGGTGA,0.398 ± 0.025
8,CTGTCGAA,0.125 ± 0.0096
9,ATGTGCTA,0.396 ± 0.0083
10,CTCCTCAA,-0.204 ± 0.024
11,GACCTCGC,0.0974 ± 0.064
12,AGGGTGTG,0.43 ± 0.027
13,CAAGGTTC,0.0603 ± 0.055
14,CTCCATTC,-0.243 ± 0.042
15,CTACATGA,-0.0685 ± 0.044
16,CTTTATGA,-0.00777 ± 0.018
17,TCACAACA,0.384 ± 0.00069
18,AACCTATG,-0.141 ± 0.019
19,ACTGAACG,-0.315 ± 0.091
20,CCACGTGC,0.149 ± 0.013
21,GAGGCCTA,-0.176 ± 0.014
22,ATGCTAAC,0.0631 ± 0.061
23,GCGTGAGA,0.368 ± 0.021
24,GTACAGCA,-0.0813 ± 0.032
25,ACAGGTGA,0.406 ± 0.0049

row,Sequence,PBM E-score of 8-mer
1,ACACCTAG,0.462 ± 0.0066
2,ACTCACCA,-0.0425 ± 0.12
3,AACTGGAG,-0.0661 ± 0.0033
4,AATGTCGG,-0.0392 ± 0.026
5,ACCACCTA,0.205 ± 0.0085
6,GAAGGTAC,-0.214 ± 0.046
7,GGGTTGAA,-0.0332 ± 0.073
8,TACACCAA,0.0439 ± 0.018
9,AACTTCCG,-0.141 ± 0.013
10,ATGATAAC,0.0197 ± 0.036
11,AAATGTGT,0.432 ± 0.011
12,GCCACACC,0.394 ± 0.024
13,TGAGGGAA,-0.0537 ± 0.066
14,CGCCGCAA,-0.0674 ± 0.0034
15,CACCTAAC,0.408 ± 0.028
16,ACACCACA,0.377 ± 0.008
17,CATCAGGG,-0.024 ± 0.045
18,AATGCAGG,-0.116 ± 0.0066
19,AAGCCAAT,-0.162 ± 0.051
20,CGGTGTTC,-0.0289 ± 0.062
21,AGGTGTCC,0.45 ± 0.0092
22,ATCAATAA,-0.279 ± 0.033
23,AATGGCTG,-0.207 ± 0.038
24,CGCAACAC,0.356 ± 0.033
25,CTTCGCGA,0.277 ± 0.011

row,Sequence,PBM E-score of 8-mer
1,CGAAGCCG,0.155 ± 0.06
2,ACCAAGTA,0.0125 ± 0.031
3,GATTGCCC,-0.0679 ± 0.024
4,CAGTCCTC,-0.118 ± 0.032
5,ACAGTGTA,0.0105 ± 0.032
6,CAAACTGG,0.102 ± 0.039
7,GTCGCCAC,0.326 ± 0.0074
8,GGGCGTTA,0.276 ± 0.0092
9,AGGTGAGG,0.428 ± 0.013
10,CGTGATAA,0.251 ± 0.034
11,CGGCGCGA,0.317 ± 0.034
12,GACAATCC,0.106 ± 0.018
13,GCATCAAC,0.0651 ± 0.026
14,ATGGCACA,0.103 ± 0.0048
15,ATCTTAAT,-0.171 ± 0.13
16,CAATCATA,-0.102 ± 0.056
17,CCAGACCA,-0.0405 ± 0.051
18,CACGTCCG,0.26 ± 0.0099
19,GCGTGTCA,0.276 ± 0.034
20,ACACTTGG,0.395 ± 0.0073
21,AGCACCTA,0.435 ± 0.00088
22,ATTCTTTG,-0.109 ± 0.048
23,AGGCGTGG,0.265 ± 0.016
24,CCACCACG,-0.00839 ± 0.13
25,ATCGACAA,0.222 ± 0.036

row,Sequence,PBM E-score of 8-mer
1,GATACAGC,-0.197 ± 0.018
2,AATCGCAT,0.0479 ± 0.038
3,GAAGATCC,-0.101 ± 0.034
4,CGCGTTGC,0.211 ± 0.017
5,CATAGTAG,-0.286 ± 0.031
6,ATTGTCAG,0.134 ± 0.026
7,CCCAAGCC,-0.228 ± 0.037
8,ATGGGCCA,-0.105 ± 0.04
9,AACACGTC,0.399 ± 0.021
10,ACCGTCAC,0.288 ± 0.0081
11,AGGGTGCG,0.356 ± 0.052
12,GGTCGACC,-0.253 ± 0.033
13,GAGCTAGA,-0.00238 ± 0.087
14,GCGGGTTA,0.0385 ± 0.009
15,AGGCCCCC,-0.332 ± 0.014
16,ACACTTCC,0.428 ± 0.016
17,AACTGCAT,-0.201 ± 0.029
18,AAAGTCCG,-0.00454 ± 0.029
19,AGCGTGTC,0.174 ± 0.034
20,AAGTGTGA,0.48967 ± 0.00029
21,CAGTGAGA,0.181 ± 0.028
22,AGAGGTGC,0.411 ± 0.0084
23,CAGTGCGC,-0.0646 ± 0.032
24,CGAGGCCC,-0.297 ± 0.064
25,CAATATCG,0.06478 ± 0.00031

row,Sequence,PBM E-score of 8-mer
1,ATGTGAAC,0.175 ± 0.039
2,GCGCACCA,-0.0144 ± 0.01
3,CACACTTC,0.445 ± 0.005
4,CTGACATC,-0.0976 ± 0.035
5,CAGAAGTA,-0.223 ± 0.0053
6,ATGTTAGA,-0.236 ± 0.027
7,GAGGTGAC,0.4496 ± 0.0027
8,ATTGTGAG,0.2213 ± 0.00029
9,GCTGTGAC,0.208 ± 0.037
10,AGGAGGTG,0.428 ± 0.0078
11,ACTCGCCA,0.144 ± 0.015
12,CGGTCTTA,-0.0111 ± 0.035
13,AGTTGCGC,0.0703 ± 0.035
14,AAGAAGTC,0.0125 ± 0.0032
15,AAAGTGAG,0.219 ± 0.048
16,CAGTTCAC,0.226 ± 0.023
17,ACGCTTCT,0.106 ± 0.035
18,CTTGCGAA,0.328 ± 0.029
19,CTTCGATA,-0.00351 ± 0.034
20,AAGTGTCC,0.281 ± 0.011
21,GACCTACC,-0.153 ± 0.0062
22,GCTAGCAC,0.33 ± 0.0063
